CYP2C19 inh – blocks human cytochrome P450 2C19; AID 778; CYP2C19 Supersomes, luciferin-H EGE luminescence, 30 min; 96,000 compounds, 21% hits; P33261; inhibition, % at 5 µM;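 active means CYP2C19 inhibition above a set limit at 5 µM in the primary screen, cut at about 50% in these data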;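 further: plate controls were negative control wells for no effect and 2.5 mM tranylcypromine positive control for full effect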
sEH inh – blocks human soluble epoxide hydrolase activity; P34913; recombinant human sEH enzymatic activity assay; inhibition, % at 2 µM; 91,000 compounds, 0.34% hits; AID 707; in the data active means inhibition above about 80%
Target sequence (P34913 whole entry, looked up): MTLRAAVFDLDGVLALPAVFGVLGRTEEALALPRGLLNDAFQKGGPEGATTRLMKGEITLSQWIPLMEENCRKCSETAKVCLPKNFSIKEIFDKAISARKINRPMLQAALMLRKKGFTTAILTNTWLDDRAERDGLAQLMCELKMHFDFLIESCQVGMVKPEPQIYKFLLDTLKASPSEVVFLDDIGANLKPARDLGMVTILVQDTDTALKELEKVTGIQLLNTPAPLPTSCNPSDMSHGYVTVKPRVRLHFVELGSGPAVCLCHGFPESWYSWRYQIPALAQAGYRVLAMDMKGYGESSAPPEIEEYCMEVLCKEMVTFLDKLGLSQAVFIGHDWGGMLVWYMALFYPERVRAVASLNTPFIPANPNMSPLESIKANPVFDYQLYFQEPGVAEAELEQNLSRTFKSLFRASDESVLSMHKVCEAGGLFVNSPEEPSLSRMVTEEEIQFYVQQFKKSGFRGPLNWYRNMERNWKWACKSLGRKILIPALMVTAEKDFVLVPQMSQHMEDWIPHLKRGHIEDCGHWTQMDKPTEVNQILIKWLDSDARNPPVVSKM
CYP2C9 act – activators of human CYP2C9 | 96,000 compounds, 1.4% hits | P11712 | recombinant CYP2C9, luciferin-H conversion, luminescence; stronger effect = higher value; factor 1 = untreated enzyme, 0 = blocked | activation factor at 5 µM;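 active means activation factor of 2 or more for CYP2C9 at a 5 µM dose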;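 further: 0 = sulfaphenazole-blocked wells and 1 = vehicle-only wells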
CYP2C19 activ – increases human CYP2C19 enzyme activity | AID 1025 | recombinant CYP2C19, luciferin-H EGE luminescence; stronger effect = higher value; 0 = fully inhibited enzyme, 1 = untreated enzyme | activation factor at 5 µM | P33261 | 96,000 tested, under 10 active;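 active means activation factor of at least 2 at 5 µM in the primary screen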;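 further: 0 = wells with 2.5 mM tranylcypromine and 1 = vehicle-only wells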
sEH act – increases human soluble epoxide hydrolase activity; P34913; purified human sEH enzymatic activity, activator screen; activation, % at 2 µM; 91,000 compounds, 0.04% hits; AID 717; in the data active means activation above about 37%
CYP2C9 inhib – inhibitors of human CYP2C9; 96,000 compounds, 20% hits; AID 777; CYP2C9 Supersomes, luciferin-H conversion, luminescence; inhibition, % at 5 µM; P11712;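 active means blocking of liver enzyme CYP2C9 beyond about 50% at 5 µM, limit read from the data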
* = called active by the depositor; . = no result shown. In the library only some 27% were active in any assay of this set; here they are far more common.

SMILES | CYP2C19 inh | sEH inh | CYP2C9 act | CYP2C19 activ | sEH act | CYP2C9 inhib
CCOC(=O)c1cc2sc(C)cc2n1CC(=O)N1CCN(C(=O)c2ccco2)CC1 | 17 | -11 | 0.8 | 0.8 | 11 | 20
COc1ccc(-c2nc(Cn3c(SCc4cccc(F)c4)nc4ccncc43)c(C)o2)cc1OC | 73* | . | 0.1 | 0.3 | . | 89*
Cc1ccc(C)c(C(=O)CN2C3=NCCCN3c3ccccc32)c1 | -5 | -5 | 1.2 | 1 | 5 | -15
CCC(=O)N1c2ccc(S(=O)(=O)N(CCO)Cc3ccccc3)cc2CC1C (stereo not drawn) | 52* | . | 0.4 | 0.5 | . | 56*
COc1ccccc1-c1nnc(SCC(=O)O)n1C | 6 | -3 | 1.1 | 0.9 | 3 | -10
N#Cc1nc(COc2ccccc2)oc1N1CCN(Cc2ccccc2)CC1 | 78* | . | 0.1 | 0.2 | . | 93*
Cc1cccc(NC(=O)CSc2nnc(-c3ccc(S(=O)(=O)N4CCCC4)cc3)o2)c1 | 17 | -12 | 0.3 | 0.8 | 11 | 66*
CC(Nc1ccc(Cl)cc1)c1cc(Cl)ccc1O (stereo not drawn) | . | 4 | . | . | -2 | .
O=S(=O)(NCCc1ccncc1)c1cc(Br)ccc1F | 89* | -2 | 0.5 | 0.1 | -1 | 51*
N#Cc1ccccc1NC(=O)CSc1nccn1CCc1ccccc1 | 59* | -2 | 1.4 | 0.4 | -3 | -40
CCOC(=O)c1nnc2c(Br)c(-c3ccccc3)nn2c1C | . | -8 | . | . | 8 | .
O=C(c1ccc2c(=O)n(Cc3ccc4c(c3)OCO4)c(=S)[nH]c2c1)N1CCCCC1 | 10 | 82* | 0.9 | 0.9 | -82 | 6
C=CCn1c(SCc2c(C(=O)OC)sc(N)c2C(=O)OC)nnc1-c1ccc(Br)cc1 | 72* | -8 | 0.1 | 0.3 | 6 | 87*
O=C1c2ccccc2C(=O)N1OCCOCCOCCON1C(=O)c2ccccc2C1=O | -5 | 0 | 1.1 | 1 | -3 | -5
Cc1sc2nc(CN3CCOCC3)nc(NCCc3ccccc3)c2c1C | 40 | 26 | 0.1 | 0.6 | -24 | 90*
CCCN1C(=O)/C(=C/c2ccc(N3CCCC3)c(C)c2)NC1=S | 53* | 4 | 0.5 | 0.5 | -5 | 53*
Cn1c(CCNC(=O)c2ccco2)nc2cc(NS(=O)(=O)c3ccccc3)ccc21 | 31 | 0 | 0.4 | 0.7 | 2 | 56*
NC(=O)C1CCN(C(=O)N2c3ccccc3Sc3ccccc32)CC1 | 22 | -6 | 1 | 0.8 | 4 | 2
Cc1ccc(OCC(=O)NCc2ccccn2)c(Br)c1 | 61* | -4 | 1 | 0.4 | 4 | -1
N#CCSc1ccsc1C(=O)Nc1ccc(F)cc1 | 53* | 8 | 1.2 | 0.5 | -10 | -23
Cc1ccc(N2CC(C(=O)NCCCn3ccnc3)CC2=O)cc1 (stereo not drawn) | 85* | -4 | 0.2 | 0.1 | 7 | 76*
CCOC(=O)N1CCN(c2c(N3CCc4ccccc43)c(=O)c2=O)CC1 | 42 | . | 0.9 | 0.6 | . | 15
O=C(CCCOc1ccc(Cl)cc1Cl)NCC1CCCO1 (stereo not drawn) | . | 12 | . | . | -9 | .
O=C1CC(c2ccc(Cl)c(Cl)c2)CC(O)=C1C=NCCN1CCNCC1 (stereo not drawn) | 23 | . | 0.8 | 0.8 | . | 20
CCOC(=O)C(Cc1ccccc1)NC(=O)CCc1c(C)nc2nc(C)nn2c1C (stereo not drawn) | -1 | -9 | 1.1 | 1 | 11 | -11
SMILES | CYP2C19 inh | sEH inh | CYP2C9 act | CYP2C19 activ | sEH act | CYP2C9 inhib
COC(=O)C1=C(CSc2nncn2C)NC(=O)NC1c1ccc(F)cc1 (stereo not drawn) | -4 | -6 | 1 | 1 | 8 | 3
O=C(Cc1c(O)c2ccccc2[nH]c1=O)NCc1ccc(F)cc1 | 3 | -23 | 0.9 | 1 | 25 | 8
Cc1cc(COc2ccccc2O)on1 | 3 | 4 | 1.1 | 1 | -4 | -9
Cc1ccc(C(=O)OCC(=O)c2ccc(Cl)s2)s1 | 31 | -2 | 0.7 | 0.7 | 0 | 27
Cc1ccccc1CNC(=O)Nc1cccs1 | 72* | 50 | 0.5 | 0.3 | -49 | 45
NC(=O)CCc1c[nH]c2ccccc12 | 6 | -1 | 1.2 | 0.9 | 1 | -24
O=C(c1ccc(Br)cc1)C1CCc2occc2C1=O (stereo not drawn) | 97* | -4 | 0.3 | 0 | 2 | 66*
N#CCSc1nnc(-c2ccccc2O)n1Cc1ccccc1 | 51* | 8 | 0.9 | 0.5 | -7 | 13
N#Cc1c(C(F)(F)F)cc(-c2ccco2)nc1SCc1ccncc1 | 87* | -6 | 0.1 | 0.1 | 4 | 92*
CC1CCCN(S(=O)(=O)Cc2ccc(Cl)cc2)C1 (stereo not drawn) | 97* | -20 | 1 | 0 | 16 | -1
COc1ccc(S(=O)(=O)Nc2cccc(Cl)c2)cc1OC | 93* | -4 | 1.5 | 0.1 | 2 | -53
CCOC(=O)c1ccc(NC2OC(=O)c3ccccc32)cc1 (stereo not drawn) | 37 | -2 | 1 | 0.6 | 0 | -1
COc1ccccc1N1CCN(C(=O)CSc2nnc(NC(=O)C3CCC3)s2)CC1 | 51* | . | 0.2 | 0.5 | . | 82*
COC(=O)C1=C(C)NC2=C(C(=O)CCC2)C1c1cn(Cc2ccc(Cl)cc2Cl)nc1-c1ccccc1 (stereo not drawn) | 53* | 6 | 0.3 | 0.5 | -4 | 73*
CCOc1ccc2nc(SCc3ccc(C(=O)OC)o3)[nH]c2c1 | 83* | . | 0.2 | 0.2 | . | 80*
CC(C)(C)OC(=O)N1CCC[C@H]1c1nnc(SCc2ccccc2Cl)o1 | 33 | -7 | 0.6 | 0.7 | 4 | 37
Cc1cc2c(cc1C)CSC(c1ccccc1OC(=O)C(C)C)SC2 | -1 | 0 | 1 | 1 | 0 | 5
CS(=O)(=O)N1CCN(c2ccccc2NC(=O)Cc2ccc(Cl)cc2)CC1 | 14 | 8 | 0.7 | 0.9 | -11 | 32
CN(C)C(CNC(=O)NC1CCCCC1)c1cccnc1 (stereo not drawn) | -1 | 19 | 1 | 1 | -19 | -3
O=C(Nc1ccc(NC(=O)c2sc3ccccc3c2Cl)cc1Cl)c1ccco1 | 22 | -10 | 1.1 | 0.8 | 8 | -9
CCc1nnc(N/N=C/c2c(Cl)cccc2Cl)n1N | 63* | -2 | 1.1 | 0.4 | 3 | -11
O=C(Nc1cccc(S(=O)(=O)N2CCOCC2)c1)c1cc2c(s1)CCC2 | 52* | 56 | 0 | 0.5 | -56 | 97*
CN(C)CCCNCC(=O)Nc1ccccc1N1CCOCC1 | 2 | 0 | 0.3 | 1 | 1 | 67*
O=C(Nc1nc2ccccc2[nH]1)C1CCN(S(=O)(=O)c2cccs2)CC1 | -2 | -7 | 1 | 1 | 9 | 1
